High-throughput results from PubChem.
Rows were chosen to be rich in hits. Some 1.4% of all compounds tested hit in one or more screens of this group.
TNF death inh – inhibitors of TNF-alpha induced necroptosis in Jurkat FADD-/- cells; activation (protection from cell death), % at 10 µM; 220,000 compounds, 0.068% hits; Jurkat FADD-/- TNF necroptosis rescue, ATP luminescence, 24 h; 0 = TNF only, 100 = no-TNF cells;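 active = activation, meaning protection from cell death, of at least 50% relative to plate controls; inactive = activation below 50%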;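 also: necroptosis triggered by 40 ng/mL TNF-alpha added together with compound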
Wee1 stabilizer – inhibitors of human Wee1 degradation. P30291. HeLa Luc-Wee1K328M stability, luciferase luminescence; 100% = proteasome inhibitor MG132 effect. reporter increase, % at 5 µM. 220,000 compounds, 1.2% hits;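 active = activation above the mean of all tested compounds plus 3 SD, set per screening run, cut at about 8.8% in these data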;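 also: cells exposed to compound for 20 h before luminescence read; 0% = DMSO alone and 100% = MG132 at 30 µM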
Target sequence (P30291 whole entry K328M): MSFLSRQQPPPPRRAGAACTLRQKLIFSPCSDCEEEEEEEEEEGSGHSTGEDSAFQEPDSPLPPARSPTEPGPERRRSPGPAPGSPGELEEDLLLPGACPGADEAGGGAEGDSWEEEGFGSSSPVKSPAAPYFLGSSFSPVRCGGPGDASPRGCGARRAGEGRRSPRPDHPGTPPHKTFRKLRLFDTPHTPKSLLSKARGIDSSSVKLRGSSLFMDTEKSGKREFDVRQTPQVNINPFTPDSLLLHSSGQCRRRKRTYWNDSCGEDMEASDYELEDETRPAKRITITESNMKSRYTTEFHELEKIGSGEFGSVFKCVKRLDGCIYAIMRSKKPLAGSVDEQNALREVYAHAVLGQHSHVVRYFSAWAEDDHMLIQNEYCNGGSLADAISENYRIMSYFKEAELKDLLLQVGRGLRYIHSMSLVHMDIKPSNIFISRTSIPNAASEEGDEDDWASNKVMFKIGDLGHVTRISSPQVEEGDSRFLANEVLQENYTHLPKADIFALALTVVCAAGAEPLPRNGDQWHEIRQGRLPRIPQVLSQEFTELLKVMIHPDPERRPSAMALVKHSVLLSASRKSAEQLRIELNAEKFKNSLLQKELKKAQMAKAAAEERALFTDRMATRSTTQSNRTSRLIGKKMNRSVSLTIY
HSV replic up – HSV replication enhancement; HSV replication augmentation in cells, fold increase; maximum fold increase; 220,000 compounds, 0.005% hits; in the data active = maximum fold increase above about 1.5; tested in PC3 cells
V-ATPase pHluor – alters yeast V-ATPase proton transport | S. cerevisiae, pHLuorin cytosolic pH fluorescence | response, % at 10 µM | AID 504577 | 350,000 compounds, 0.37% hits; in the data active = response mostly above about 7.3%, no sharp cut-off; inactive = mostly below about 5.4%; also: actives read high
zVAD death inh – blocks zVAD induced death of L929 cells; AID 1377; viability rescue, % at 10 µM; L929 zVAD necroptosis rescue, ATP luminescence, 24 h; with zVAD 60 µM; 220,000 compounds, 0.38% hits;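 active = activation, scaled between plate controls, above about 75%, limit read from the data; inactive = activation under that limit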;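 also: 0% = zVAD with DMSO and 100% = DMSO alone without zVAD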
Wee1 stab conf – human Wee1 degradation inhibition, confirmation; HeLa Luc-Wee1K328M degradation, luminescence; vehicle 0%, proteasome-blocked wells 100%; shares compounds with Wee1 stabilizer; activation, % at 5 µM; 1,100 compounds, 4% hits; AID 1410; in the data active = activation above about 8.9%
The depositor's hits bear a star; i = inactive; · = no result given.

SMILES	TNF death inh	Wee1 stabilizer	HSV replic up	V-ATPase pHluor	zVAD death inh	Wee1 stab conf
Fc1cccc(/C=N/Nc2nc3ccccc3[nH]2)c1	9	11*	i	·	6	0
Cc1ccc(-n2nnc3c(=O)n(CC(=O)N4CCOCC4)cnc32)cc1	1	12*	i	1	0	0
COc1ccc(Cl)cc1NC(=O)C(OC)c1ccccc1 (stereo not drawn)	1	-1	i	3	0	·
Clc1ccc2noc(-c3ccccc3)c2c1	-2	-1	i	2	-1	·
Cc1nn(-c2ccccc2)c(N2CCCC2)c1/C=C1\N=C(c2ccc(F)cc2)OC1=O	0	3	i	-1	0	·
CCC1CCCCN1C(=S)NC1CCCCC1 (stereo not drawn)	1	14*	i	0	1	1
S=C(NCc1ccco1)Nc1ccc(Oc2ccccc2)cc1	0	11*	i	-3	0	-1
CCOc1ccc(Cn2ccnc2)cc1[N+](=O)[O-]	1	16*	i	0	0	0
COc1ccc(Cc2nnc(NC(=O)c3cccc(F)c3)s2)cc1OC	·	·	·	1	·	·
COc1cccc(C(=O)Nc2ccc(-c3nc4ccccc4o3)c(O)c2)c1	2	12*	i	-2	3	2
O=C(COc1ccc2ccccc2c1)Nc1ccccc1C(=O)O	·	·	·	2	·	·
Cc1c(CCC(=O)O)c(=O)oc2c(C)c(OCc3cc4c(cc3Cl)OCO4)ccc12	2	1	i	0	1	·
COc1ccc(NC(=O)COC(=O)Cc2ccccc2[N+](=O)[O-])cc1OC	0	31*	i	1	9	1
CN1OC[C@@H]2CN(C(=O)CCc3ccccc3)[C@H](c3cccc(-c4ccccc4)c3)C[C@@H]21	·	·	·	0	·	·
Cc1ccsc1/C=C(\C#N)C(=O)NC1CCS(=O)(=O)C1 (stereo not drawn)	2	12*	i	-2	0	3
O=C(c1ccc(NC(=O)C2(c3ccccc3)CCCC2)cc1)N1CCOCC1	0	27*	i	1	0	-2
Cn1c(=O)c2cc(S(=O)(=O)NC(Cc3ccccc3)C(=O)NCc3ccco3)ccc2n(C)c1=O (stereo not drawn)	-2	-2	i	6	0	·
O=C(Nc1ccnn1C1CCN(C(=O)Cc2ccccc2F)CC1)C1CC1	·	·	·	0	·	·
Cc1ccc(S(=O)(=O)N2CCC(C(=O)OCC(=O)N3CCCC3=O)CC2)cc1C	·	·	·	-2	·	·
COC(=O)c1nnn(Cc2ccccc2)c1N	1	-1	i	-2	-1	·
Cc1cc(CN2CCCC(CO)(Cc3cccc(Cl)c3)C2)n[nH]1 (stereo not drawn)	2	14*	i	·	0	0
O=C(Nc1ccccn1)c1csc2c1CCCC2	0	18*	i	-3	0	5
Cc1cccc(NC(=O)c2ccc(NCC3CCCO3)c([N+](=O)[O-])c2)c1 (stereo not drawn)	3	-1	i	7	·	·
COc1ccc(N(CC(=O)N/N=C/c2ccc(C(=O)O)cc2)S(=O)(=O)c2ccc(NC(C)=O)cc2)cc1	·	·	·	-2	·	·
COc1ccc(OCC(O)Cn2c(=N)n(CCN3CCCCC3)c3ccccc32)cc1 (stereo not drawn)	-5	14*	i	-1	1	-3
SMILES	TNF death inh	Wee1 stabilizer	HSV replic up	V-ATPase pHluor	zVAD death inh	Wee1 stab conf
Cn1c(O)c(C2=c3ccccc3=NC2=O)sc1=Nc1ccc(Cl)cc1	-5	13*	i	-1	1	3
O=C1CCc2cc(S(=O)(=O)NC(Cc3ccccc3)C(=O)NC3CCCCC3)ccc2N1 (stereo not drawn)	0	28*	·	1	2	0
COc1ccc(CCN(C)C(=S)Nc2ccc(SC(F)F)cc2)cc1OC	·	·	·	0	·	·
CC1CC(C)CN(C(=S)SCc2nc(N)nc(Nc3ccccc3)n2)C1 (stereo not drawn)	3	12*	i	-2	1	-4
Cc1ccc(-n2cccn2)c(CN2CCC(CO)(CCc3ccccc3)CC2)c1	3	18*	i	1	-2	-1
O=C(NCCN1CCOCC1)C1CCC(=O)N1Cc1ccc(F)cc1 (stereo not drawn)	0	11*	i	0	0	5
COc1cccc(-c2nnn(CC(=O)N(C3CCCCC3)C3CCS(=O)(=O)C3)n2)c1 (stereo not drawn)	·	·	·	1	·	·
COC(=O)c1ccc(NS(=O)(=O)N(C)C)cc1	0	1	i	2	0	·
Cc1ccccc1OCCn1cc(C(=S)N2CCN(C)CC2)c2ccccc21	2	13*	i	-1	-2	0
O=C(OC1CCOC1=O)c1ccc(Cl)c(S(=O)(=O)N2CCOCC2)c1 (stereo not drawn)	·	·	·	-1	·	·
Cc1ccc2c(COC(=O)c3n[nH]c4ccccc34)cc(=O)oc2c1	-3	14*	i	2	2	-1
CCn1c(O)c(C=Nc2ccccc2)oc1=S	1	14*	i	-1	0	0
CCN(CC)CCSc1nc2ccccc2c(=S)n1-c1ccccc1	-2	13*	i	·	-1	0
COc1ccc(CN(Cc2cccn2C)S(=O)(=O)c2ccc(F)cc2)cc1	2	11*	i	1	0	-1
O=c1c2c(nc3n1CCCCC3)sc1c(O)c(Br)ccc12	1	3	i	2	-1	·
C/C(=N\NC(=O)c1csc(C)c1C)c1ccc(Cl)s1	-1	12*	i	0	0	2
CCN(CC)S(=O)(=O)c1ccc(C(=O)NCCc2ccccn2)cc1	1	12*	i	-3	6	9.3*
COc1ccc2c(CC(=O)OCc3nc4ccsc4c(=O)[nH]3)coc2c1	·	·	·	1	·	·
CCCCCCn1nc(C(=O)N(CCOC)c2c(N)n(CCCC)c(=O)[nH]c2=O)c2ccccc2c1=O	·	·	·	-5	·	·
N/C(=N\OC(=O)c1ccc(=O)n(Cc2ccc(Cl)cc2)c1)c1ccccn1	0	11*	i	-2	0	0
COc1cc(C(=O)Nc2nc3ccccc3[nH]2)ccc1OC(F)F	-13	12*	i	0	2	6
O=C(Nc1ccc(C(=O)O)cc1)/C(=C\c1ccco1)NC(=O)c1ccc(Br)cc1	·	·	·	1	·	·
COCCn1c(CN2CCN(c3ccccc3)CC2)nc2c1c(=O)n(C)c(=O)n2C	-4	2	i	8	0	·
Cc1ccc(-n2cc(C(=O)c3cc(Cl)ccc3O)cc(C#N)c2=O)cc1	2	3	i	-1	0	·
CCc1nnc(NC(=O)CCN2C(=O)/C(=C/c3cc(OC)c(OC)c(OC)c3)SC2=S)s1	·	·	·	-8	·	·
CNCC(O)COc1cccc(OC)c1 (stereo not drawn)	3	11*	i	-1	2	-2
Cc1ccc(NC(=O)Nc2cccc(C)n2)cc1	·	·	·	-1	·	·
CCCCn1c(N2CCC(Cc3ccccc3)CC2)nc2c1c(=O)[nH]c(=O)n2C	-5	13*	i	-1	1	2
